{
  "source": "the supplement of paper PMC8728848",
  "test_in_all_cases": "glycan array binding signal (z-score within array); higher = stronger binding",
  "conditions_in_all_cases": "glycan notation: IUPAC condensed, linker removed",
  "key": {"[1]": {"target": "Gal(b1-4)GlcNAc(b1-3)Gal(b1-4)GlcNAc(b1-3)Gal(b1-4)GlcNAc(b1-3)Gal(b1-4)GlcNAc(b1-3)Gal(b1-4)GlcNAc(b1-3)Gal(b1-4)GlcNAc(b1-2)Man(a1-3)[Gal(b1-4)GlcNAc(b1-3)Gal(b1-4)GlcNAc(b1-3)Gal(b1-4)GlcNAc(b1-3)Gal(b1-4)GlcNAc(b1-3)Gal(b1-4)GlcNAc(b1-3)Gal(b1-4)GlcNAc(b1-2)Man(a1-6)]Man(b1-4)GlcNAc(b1-4)GlcNAc", "procedure,_shortened": "(§1)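 Glycan array data came from 3228 arrays in the Consortium for Functional Glycomics database, and only arrays with an available protein sequence were kept. Glycan names were put into IUPAC-condensed notation, and columns mapping to the same glycan were averaged. The binding signal is a within-array Z-score, averaged across arrays of one protein sequence run at different concentrations or buffers and across linkers. A negative Z-score can be read as non-binding.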"}, "[2]": {"target": "Gal(b1-6)Gal", "procedure,_shortened": "as §1"}, "[3]": {"target": "Gal3S(b1-3)GlcNAc", "procedure,_shortened": "as §1"}, "[4]": {"target": "Gal3S(b1-4)[Fuc(a1-3)]GlcNAc6S", "procedure,_shortened": "as §1"}, "[5]": {"target": "Gal6S(b1-3)GlcNAc", "procedure,_shortened": "as §1"}, "[6]": {"target": "Gal6S(b1-4)Glc6S", "procedure,_shortened": "as §1"}, "[7]": {"target": "GlcNAc(a1-3)Gal(b1-4)GlcNAc", "procedure,_shortened": "as §1"}, "[8]": {"target": "GlcNAc(b1-2)Gal(b1-3)GalNAc", "procedure,_shortened": "as §1"}, "[9]": {"target": "GlcNAc(b1-2)Man(a1-3)[GlcNAc(b1-4)][GlcNAc(b1-2)Man(a1-6)]Man(b1-4)GlcNAc(b1-4)GlcNAc", "procedure,_shortened": "as §1"}, "[10]": {"target": "GlcNAc(b1-3)Gal", "procedure,_shortened": "as §1"}, "[11]": {"target": "GlcNAc(b1-4)GlcNAc(b1-4)GlcNAc(b1-4)GlcNAc(b1-4)GlcNAc", "procedure,_shortened": "as §1"}, "[12]": {"target": "Man(a1-2)Man(a1-6)[Man(a1-3)]Man(a1-6)[Man(a1-2)Man(a1-2)Man(a1-3)]Man(b1-4)GlcNAc(b1-4)GlcNAc", "procedure,_shortened": "as §1"}, "[13]": {"target": "Man(a1-3)[Man(a1-6)]Man(a1-6)[Man(a1-3)]Man(b1-4)GlcNAc(b1-4)GlcNAc", "procedure,_shortened": "as §1"}, "[14]": {"target": "Neu5Ac(a2-3)Gal(b1-3)GalNAc6S", "procedure,_shortened": "as §1"}, "[15]": {"target": "Neu5Ac(a2-3)Gal(b1-3)GlcNAc(b1-3)Gal(b1-3)GlcNAc", "procedure,_shortened": "as §1"}, "[16]": {"target": "Neu5Ac(a2-3)Gal(b1-3)[Neu5Ac(a2-6)]GalNAc", "procedure,_shortened": "as §1"}, "[17]": {"target": "Neu5Ac(a2-3)Gal(b1-4)GlcNAc(b1-6)[Neu5Ac(a2-3)Gal(b1-3)]GalNAc", "procedure,_shortened": "as §1"}, "[18]": {"target": "Neu5Ac(a2-3)Gal(b1-4)[Fuc(a1-3)]GlcNAc(b1-3)Gal", "procedure,_shortened": "as §1"}, "[19]": {"target": "Neu5Ac(a2-6)Gal(b1-4)GlcNAc(b1-2)[Neu5Ac(a2-6)Gal(b1-4)GlcNAc(b1-6)]Man(a1-6)[Neu5Ac(a2-6)Gal(b1-4)GlcNAc(b1-2)Man(a1-3)][GlcNAc(b1-4)]Man(b1-4)GlcNAc(b1-4)GlcNAc", "procedure,_shortened": "as §1"}, "[20]": {"target": "Neu5Ac(a2-6)Gal(b1-4)GlcNAc(b1-3)Gal(b1-4)GlcNAc(b1-3)[Neu5Ac(a2-6)Gal(b1-4)GlcNAc(b1-3)Gal(b1-4)GlcNAc(b1-6)]GalNAc", "procedure,_shortened": "as §1"}, "[21]": {"target": "Neu5Ac(a2-6)GlcNAc(b1-4)GlcNAc", "procedure,_shortened": "as §1"}, "[22]": {"target": "Neu5Ac(a2-8)Neu5Ac(a2-3)[GalNAc(b1-4)]Gal(b1-4)Glc", "procedure,_shortened": "as §1"}},
  "note": "Many of the other results were omitted from the sample, so the strongest signals are more common in it than they were.",
  "data": [
    {"binder": "rCnSL-A (Clitocybe nebularis) (protein) VNPNLPGPNDVFVGFRGTNNIVGAIYEKDGIKDTPLNNGADAEMGPGSYITDGLFTARIFASGSAGNNPGTTATVCKIYASGVQWRGAPKGYIPVAYFGNGPTAEQRRQTYLRTLGLPGTAIRFGNLNTNPGQGPTAPRQMVVPPGPLRSLLKASCFPAADTRLPQTLHYFEKRVDWNIITAADSQTWGH", "values": [
      {"measurement": "glycan array binding signal (z-score)", "setting": "[1]", "result": 7.72},
      {"measurement": "glycan array binding signal (z-score)", "setting": "[2]", "result": -0.201},
      {"measurement": "glycan array binding signal (z-score)", "setting": "[3]", "result": -0.252},
      {"measurement": "glycan array binding signal (z-score)", "setting": "[4]", "result": -0.25},
      {"measurement": "glycan array binding signal (z-score)", "setting": "[5]", "result": -0.309},
      {"measurement": "glycan array binding signal (z-score)", "setting": "[6]", "result": -0.241},
      {"measurement": "glycan array binding signal (z-score)", "setting": "[7]", "result": -0.253},
      {"measurement": "glycan array binding signal (z-score)", "setting": "[8]", "result": -0.27},
      {"measurement": "glycan array binding signal (z-score)", "setting": "[9]", "result": -0.223},
      {"measurement": "glycan array binding signal (z-score)", "setting": "[10]", "result": -0.22},
      {"measurement": "glycan array binding signal (z-score)", "setting": "[11]", "result": -0.217},
      {"measurement": "glycan array binding signal (z-score)", "setting": "[12]", "result": -0.138},
      {"measurement": "glycan array binding signal (z-score)", "setting": "[13]", "result": -0.237},
      {"measurement": "glycan array binding signal (z-score)", "setting": "[14]", "result": -0.234},
      {"measurement": "glycan array binding signal (z-score)", "setting": "[15]", "result": -0.25},
      {"measurement": "glycan array binding signal (z-score)", "setting": "[16]", "result": -0.305},
      {"measurement": "glycan array binding signal (z-score)", "setting": "[17]", "result": -0.165},
      {"measurement": "glycan array binding signal (z-score)", "setting": "[18]", "result": -0.229},
      {"measurement": "glycan array binding signal (z-score)", "setting": "[19]", "result": -0.269},
      {"measurement": "glycan array binding signal (z-score)", "setting": "[20]", "result": 0.406},
      {"measurement": "glycan array binding signal (z-score)", "setting": "[21]", "result": -0.287},
      {"measurement": "glycan array binding signal (z-score)", "setting": "[22]", "result": -0.246}
    ]}
  ]
}
